Laboratory results: PubChem BioAssay (Tox21)
Values joined by “and” are separate entries in the source; they are usually repeats but may differ in a detail not shown here. Equal values may be shown once. Records with an inconclusive call do not appear. Where a call stands in place of a potency, no number is given. A structure can be active in one record and inactive in another. Active and inactive are the calls of the source. Unless noted, calls come from the whole dose curve; as a rule, active = well fitted curve in the direction sought with a large enough effect in the repeat runs; inconclusive = weak or mixed curves; inactive = no such curve, though single readings can be large; an effect the other way counts as inactive or inconclusive.

Tests used:
[1] = A CellTox Green Cytotoxicity Assay to monitor cytotoxicity in HepG2 cells - 0 hour (AID 1224882); note: nearly all actives have a fitted effect of over 35% in size
Outline: (§1)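 Cytotoxicity was tracked as dead-cell DNA fluorescence in HepG2 cells treated with test compounds at 37 C; each time-point value comes from one kinetic series spanning 0, 8, 16, 24, 32 and 40 h.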

[2] = A CellTox Green Cytotoxicity Assay to monitor cytotoxicity in HepG2 cells - 32 hour (AID 1224883); note: nearly all actives have a fitted effect of over 50% in size
Outline: as §1

[3] = A CellTox Green Cytotoxicity Assay to monitor cytotoxicity in HEK293 cells - 8 hour (AID 1224884); note: nearly all actives have a fitted effect of over 35% in size
Outline: (§2)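 Real-time, in one plate: 600 HEK293 cells/well with dead-cell DNA dye, pinned compound after 5 h, 37 C incubation over 40 h; viable cells give no appreciable fluorescence.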

[4] = qHTS RealTime-Glo MT Cell Viability Assay in HepG2 cells - 16 hour (AID 1224885); note: nearly all actives have a fitted effect of over 50% in size
Outline: (§3)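 HepG2 cells were seeded at 600 cells/well together with NanoLuc luciferase and a cell-permeant prosubstrate, preincubated 5 h at 37 C/5% CO2, then pin-dosed with compounds in DMSO. Nonlytic luminescence from viable cells was read at each time point.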

[5] = qHTS RealTime-Glo MT Cell Viability Assay in HEK293 cells - 8 hour (AID 1224887); note: nearly all actives have a fitted effect of over 50% in size; note: potency is the fitted concentration of half-maximal effect
Outline: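 Kinetic, non-lysing viability readout. Seed HEK293 (600/well) with reagent, incubate 5 h at 37 C/5% CO2, pin 23 nL compound in DMSO, incubate at 37 C, read luminescence at 0, 8, 16, 24, 32, 40 h.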

[6] = A CellTox Green Cytotoxicity Assay to monitor cytotoxicity in HEK293 cells - 16 hour (AID 1224888); note: nearly all actives have a fitted effect of over 35% in size
Outline: as §2

[7] = qHTS RealTime-Glo MT Cell Viability Assay in HepG2 cells - 0 hour (AID 1224889); note: nearly all actives have a fitted effect of over 50% in size
Outline: as §3

[8] = A CellTox Green Cytotoxicity Assay to monitor cytotoxicity in HepG2 cells - 8 hour (AID 1224890); note: nearly all actives have a fitted effect of over 45% in size
Outline: as §1

[9] = qHTS assay to identify small molecule antagonists of the estrogen receptor alpha (ER-alpha) signaling pathway using the BG1 cell line in the presence of 0.1 nM 17-beta-estradiol - cell viability counter screen (AID 1259241); note: nearly all actives have a fitted effect of over 40% in size
Outline: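 Following 5 days in phenol red-free medium with charcoal-stripped serum, VM7Luc4E2 cells received test compounds alongside 0.1 nM 17beta-estradiol (final) at 37C for 22 hr. Live cells were then quantified via protease-substrate fluorescence.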

[10] = qHTS assay to identify small molecule antagonists of the androgen receptor (AR) signaling pathway using the MDA cell line in the presence of 0.5 nM R1881 - cell viability counter screen (AID 1259242); note: nearly all actives have a fitted effect of over 45% in size
Outline: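 Cells seeded at 3,000/well and allowed 5 hr at 37C, 0% CO2 before compound transfer and R1881 (0.5 nM final) addition; 16 hr later, live-cell protease fluorescence indicated cytotoxicity.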

[11] = target: Estrogen receptor (Homo sapiens) (UniProt P03372); experiment: qHTS assay to identify small molecule antagonists of the estrogen receptor alpha (ER-alpha) signaling pathway using the BG1 cell line in the presence of 0.1 nM 17-beta-estradiol (AID 1259244); note: nearly all actives have a fitted effect of over 50% in size; note: potency is the fitted concentration of half-maximal effect
Outline: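 Luciferase signal from VM7Luc4E2 ERE-reporter cells, co-dosed with test compound and 0.1 nM final 17beta-estradiol for 22 h, read with ONE-Glo.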

[12] = qHTS assay to identify small molecule HDAC inhibitors (AID 1259364);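 note: wild-type HCT-116 cells with endogenous class I/II HDAC activity; top concentration of the series differs between compounds; nearly all actives have a fitted effect of over 45% in size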
Outline: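 HCT-116 wt cells, 1,500/well, overnight attach. Compounds (DMSO) 2 h, 37 °C. HDAC-Glo I/II, 30 min RT. Luminescence.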

[13] = qHTS assay to identify small molecule HDAC inhibitors - cell viability counter screen (AID 1259365)
Outline: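 HCT-116 wild-type, overnight attachment; 2hr drug exposure, 37C; CellTiter-Glo luminescent ATP readout after 30min RT.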

[14] = qHTS assay to identify small molecule agonists of the sonic hedgehog signaling (Shh) pathway - cell viability counter screen (AID 1259366); note: nearly all actives have a fitted effect of over 50% in size
Outline: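 Compounds in DMSO were pin-transferred onto 3T3 Gli1-Luc cells that had settled 4hr; plates then stood 24hr at 37C and 5% CO2. One hour before the end, CellTiter-Fluor was added and fluorescence recorded.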

[15] = qHTS assay to identify small molecule antagonists of the sonic hedgehog signaling (Shh) pathway - cell viability counter screen (AID 1259367); note: nearly all actives have a fitted effect of over 55% in size
Outline: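 CellTiter-Fluor signal in conditioned medium-stimulated 3T3 Gli1-Luc cells, 23 hr compound exposure, 37C.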

[16] = qHTS assay to identify small molecule agonists of the sonic hedgehog signaling (Shh) pathway (AID 1259368; calls by dose curve;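 note: NIH/3T3-derived 3T3Gli1-Luc cells carrying a stable Gli1-driven firefly luciferase reporter; series mostly up to about 92 µM; nearly all actives have a fitted effect of over 15% in size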)
Outline: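 Following a 24 hr incubation with DMSO-dissolved compounds at 37 C, 5% CO2, Gli1-Luc NIH/3T3-derived cells received luciferase reagent for 30 min at room temperature prior to luminescence measurement.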

[17] = qHTS assay to identify small molecule antagonists of the sonic hedgehog signaling (Shh) pathway (AID 1259369; calls by dose curve; note: nearly all actives have a fitted effect of over 45% in size; note: potency is the fitted concentration of half-maximal effect)
Outline: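 Read-out is luminescence from a firefly luciferase gene controlled by the Gli1 response element, in 3T3Gli1-Luc cells pre-incubated 4hr then exposed to compounds and conditioned medium for 24hr.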

[18] = target: Androgen receptor (Homo sapiens) (UniProt P10275); experiment: qHTS assay to identify small molecule antagonists of the androgen receptor (AR) signaling pathway using the MDA cell line in the presence of 0.5 nM R1881 (AID 1259243); note: nearly all actives have a fitted effect of over 50% in size
Outline: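 Luminescence from an AR/GR-responsive MMTV-luciferase construct in MDA-kb2 breast carcinoma cells, read 30 min after ONE-Glo, following 16 hr co-treatment with compounds and 0.5 nM R1881.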

[19] = qHTS assay to identify small molecule phospholipidosis (PLD) inducers (AID 1259344; active = well fitted curve in the direction sought with a large enough effect; an effect the other way counts as inactive or inconclusive)
Outline: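 Accumulated phospholipid, stained red by LipidTOX during 24 h compound treatment of HepG2 cells at 37 C, is quantified from images as pit number and intensity, normalised per cell using Hoechst-stained nuclei.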

Androgen receptor (Homo sapiens), sequence (P10275 whole entry, looked up): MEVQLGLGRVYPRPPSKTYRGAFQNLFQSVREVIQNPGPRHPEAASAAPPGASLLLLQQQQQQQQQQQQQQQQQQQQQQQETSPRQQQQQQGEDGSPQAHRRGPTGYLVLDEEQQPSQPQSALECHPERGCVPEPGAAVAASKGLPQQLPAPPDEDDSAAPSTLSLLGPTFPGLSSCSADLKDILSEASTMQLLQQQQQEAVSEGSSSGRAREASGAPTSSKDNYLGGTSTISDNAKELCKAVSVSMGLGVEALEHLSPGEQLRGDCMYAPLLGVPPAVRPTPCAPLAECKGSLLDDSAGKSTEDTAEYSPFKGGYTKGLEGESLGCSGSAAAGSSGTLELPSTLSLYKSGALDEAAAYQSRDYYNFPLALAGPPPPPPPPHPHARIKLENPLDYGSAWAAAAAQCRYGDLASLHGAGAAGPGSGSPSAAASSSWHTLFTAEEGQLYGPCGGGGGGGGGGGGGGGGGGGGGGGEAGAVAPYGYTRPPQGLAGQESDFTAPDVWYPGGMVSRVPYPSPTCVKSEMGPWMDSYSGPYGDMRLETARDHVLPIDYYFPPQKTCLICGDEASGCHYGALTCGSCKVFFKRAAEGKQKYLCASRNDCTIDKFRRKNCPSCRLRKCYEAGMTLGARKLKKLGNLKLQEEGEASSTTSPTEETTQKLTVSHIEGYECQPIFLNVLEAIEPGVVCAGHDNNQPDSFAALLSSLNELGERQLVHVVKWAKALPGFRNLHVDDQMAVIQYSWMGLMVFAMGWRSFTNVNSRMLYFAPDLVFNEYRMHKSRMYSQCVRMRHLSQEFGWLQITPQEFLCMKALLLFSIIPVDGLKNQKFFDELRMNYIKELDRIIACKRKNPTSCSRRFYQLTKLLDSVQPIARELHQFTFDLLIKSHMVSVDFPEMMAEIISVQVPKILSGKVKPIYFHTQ
Estrogen receptor (Homo sapiens), sequence (P03372 whole entry, looked up): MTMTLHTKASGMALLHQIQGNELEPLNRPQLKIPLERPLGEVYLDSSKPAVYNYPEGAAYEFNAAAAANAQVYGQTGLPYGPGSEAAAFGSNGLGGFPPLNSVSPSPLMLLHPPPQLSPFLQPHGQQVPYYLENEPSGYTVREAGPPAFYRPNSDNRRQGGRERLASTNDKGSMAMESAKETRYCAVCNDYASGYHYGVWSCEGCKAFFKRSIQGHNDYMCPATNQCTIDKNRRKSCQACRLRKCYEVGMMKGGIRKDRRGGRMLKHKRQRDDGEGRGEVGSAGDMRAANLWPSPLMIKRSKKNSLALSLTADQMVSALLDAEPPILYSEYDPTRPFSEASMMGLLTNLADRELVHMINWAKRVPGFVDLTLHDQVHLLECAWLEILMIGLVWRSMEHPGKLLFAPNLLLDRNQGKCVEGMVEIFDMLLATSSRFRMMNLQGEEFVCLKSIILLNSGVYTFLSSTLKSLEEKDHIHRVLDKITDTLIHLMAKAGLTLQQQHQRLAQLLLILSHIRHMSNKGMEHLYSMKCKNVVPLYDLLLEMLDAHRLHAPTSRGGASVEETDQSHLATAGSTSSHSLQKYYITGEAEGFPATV

SMILES | outcome [1] | Potency [2] | outcome [3] | Potency [4] | Potency [5] | Potency [6] | Potency [7] | outcome [8] | Potency [9] | Potency [10] | Potency [11] | Potency [12] | outcome [13] | Potency [14] | Potency [15] | outcome [16] | Potency [17] | Potency [18] | outcome [19]
CCOCC(=O)O | inactive | inactive | inactive | inactive | inactive | inactive | inactive | inactive | inactive | inactive | inactive | inactive | inactive | inactive | inactive | inactive | inactive | – | –
C[C@]12CCC(=O)C=C1CC[C@@H]1[C@@H]2[C@@H](O)C[C@@]2(C)[C@H]1CC[C@]2(O)C(=O)CO | inactive | inactive | inactive | – | – | inactive | – | inactive | inactive | inactive | – | inactive | inactive | inactive | inactive | inactive | inactive | inactive | inactive
CCO[Si](CCC#N)(OCC)OCC | inactive | inactive | inactive | inactive | inactive | inactive | inactive | inactive | inactive | inactive | inactive | inactive | inactive | inactive | inactive | inactive | inactive | – | –
NCCCCCCN | inactive | inactive | inactive | inactive | inactive | – | inactive | inactive | inactive | inactive | – | inactive | inactive | inactive | inactive | inactive | inactive | – | –
C=C(C)CNCC | inactive | inactive | inactive | inactive | inactive | – | inactive | inactive | inactive | inactive | – | inactive | inactive | inactive | inactive | inactive | inactive | – | –
O=C(O)c1ccc(S(=O)(=O)N(Cl)Cl)cc1 | inactive | inactive | inactive | inactive | 49.3 µM (active) and inactive | – | inactive | inactive | inactive | inactive | 38.8 µM (active) and inactive | inactive | inactive | inactive | inactive | inactive | inactive | – | inactive
Brc1ccc(Br)c(Br)c1 | inactive | inactive | inactive | inactive | inactive | inactive | inactive | inactive | inactive | inactive | inactive | inactive | inactive | inactive | inactive | inactive | inactive | – | –
Clc1ccccn1 | inactive | inactive | inactive | inactive | inactive | – | inactive | inactive | inactive | inactive | – | inactive | inactive | inactive | inactive | inactive | inactive | – | –
C[C@]12CC[C@@H]3c4ccc(O)cc4CC[C@H]3[C@@H]1C[C@@H](O)[C@@H]2O | inactive | inactive | inactive | inactive | inactive | – | inactive | inactive | inactive | inactive | – | inactive | inactive | inactive | inactive | inactive | 13.7 µM (active) and 5.96 µM (active) | – | inactive
CCNc1cccc(C)c1 | inactive | inactive | inactive | inactive | inactive | inactive | inactive | inactive | inactive | inactive | inactive | inactive | inactive | inactive | inactive | inactive | inactive | – | –
CC(C)CCCCCCCOC(=O)CCCCC(=O)OCCCCCCCC(C)C | inactive | inactive | inactive | inactive | inactive | – | inactive | inactive | inactive | inactive | – | inactive | inactive | inactive | inactive | inactive | inactive | – | –
CN(C)c1ccc(Cc2ccc(N(C)C)cc2)cc1 | inactive | inactive | inactive | inactive | – | inactive | inactive | inactive | inactive | inactive | – | inactive | inactive | inactive | inactive | inactive | inactive | – | –
O=C(OCC1CCC2OC2C1)C1CCC2OC2C1 (stereo unspecified) | inactive | inactive | inactive | inactive | inactive | inactive | inactive | inactive | inactive | inactive | inactive | inactive | inactive | – | – | inactive | inactive | – | –
O=C1CCCC1 | inactive | inactive | inactive | inactive | inactive | inactive | inactive | inactive | inactive | inactive | inactive | inactive | inactive | inactive | inactive | inactive | – | – | –
OCc1ccccc1 | inactive | inactive | inactive | inactive | inactive | – | inactive | inactive | inactive | inactive | inactive | inactive | inactive | inactive | inactive | inactive | inactive | inactive | inactive
c1ccc2c(c1)Cc1ccccc1-2 | inactive | inactive | inactive | inactive | inactive | – | inactive | inactive | inactive | inactive | inactive | inactive | inactive | inactive | inactive | inactive | inactive | – | –
